Assay results: PubChem BioAssay (NCATS)
Results filed as inconclusive are left out. Calls of active or inactive are those of the source. Calls follow the shape of the dose curve; as a rule, active = well fitted inhibition curve with a large enough effect; inconclusive = small, poorly fitted or top-dose-only effect; inactive = flat fitted curve, though single readings scatter.

Experiments:
Test in all cases: qHTS profiling for inhibitors of Plasmodium falciparum proliferation (AID 504749); also: nearly all actives have a fitted effect of over 60% in size
Conditions in all cases: P. falciparum in erythrocytes, SYBR Green DNA, 72 h; series mostly up to 28.7 µM
3D7 = tested on: 3D7
Procedure, shortened: (§1)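 In a 72 h erythrocytic culture (37 C, humidified, 5% CO2) at 2.5% hematocrit and 0.3% starting parasitemia, compounds were tested; SYBR Green I in detergent lysis buffer stained parasite DNA overnight.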

7G8 = tested on: 7G8
Procedure, shortened: as §1

AS120 = tested on: AS120
Procedure, shortened: as §1

ATS189 = tested on: ATS189
Procedure, shortened: as §1

CP185 = tested on: CP185
Procedure, shortened: as §1

CP191 = tested on: CP191
Procedure, shortened: as §1

CP192 = tested on: CP192
Procedure, shortened: as §1

CP194 = tested on: CP194
Procedure, shortened: as §1

CP201 = tested on: CP201
Procedure, shortened: as §1

CP203 = tested on: CP203
Procedure, shortened: as §1

CP247 = tested on: CP247
Procedure, shortened: as §1

CP286 = tested on: CP286
Procedure, shortened: as §1

DFO2036 = tested on: DFO2036
Procedure, shortened: as §1

DIV14 = tested on: DIV14
Procedure, shortened: as §1

DIV17 = tested on: DIV17
Procedure, shortened: as §1

DIV30 = tested on: DIV30
Procedure, shortened: as §1

P94_40 = tested on: P94_40
Procedure, shortened: as §1

PC49 = tested on: PC49
Procedure, shortened: as §1

TAB109 = tested on: TAB109
Procedure, shortened: as §1

TAB113 = tested on: TAB113
Procedure, shortened: as §1

Measured: Potency

CC(=O)[C@H]1CC[C@H]2C3CC=C4C[C@@H](O)CC[C@]4(C)C3CC[C@]12C (stereo not given in full)
inactive: all assays above
